Test results as given in PubChem BioAssay AID2101 (National Center for Advancing Translational Sciences (NCATS), 2009).
Hit rate of the full screen: of about 330,000 compounds, about 300 (0.091%) were called active. Another 4% or so got no clear call; they are omitted. Shown is part of a subset that was picked to be rich in actives. A number with no mark means an inactive call. Calls come from the whole dose curve; as a rule, active = well fitted inhibition curve with a large enough effect; inconclusive = small, poorly fitted or top-dose-only effect, or effect the other way, or another doubt; inactive = no such curve, though single readings can be large or run the other way.

Target: Lysosomal acid glucosylceramidase (Homo sapiens) (UniProt P04062)
Test: qHTS Assay for Inhibitors and Activators of N370S glucocerebrosidase as a Potential Chaperone Treatment of Gaucher Disease;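 for activity change, negative = inhibition: 0% = full enzyme activity and -100% = no enzyme basal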
Settings: N370S GC spleen homogenate, 4MU-glucoside fluorescence; series mostly up to 59.4 µM; activity change, negative = inhibition: at the top concentration
Potency is the fitted concentration of half-maximal effect.

Structure (SMILES)	activity change, negative = inhibition	Potency
Cc1ccc(SCC(CC(C)C)N2CCN(CCc3ccccc3)CCC2=O)cc1 (stereo not given)	-11.1%	–
CCCCC/C=C\C[C@H](O)/C=C/C=C/C=C/[C@@H](O)CCCC(=O)O	-0.244%	–
CN(CC(=O)NCCc1ccc(F)cc1)CC(=O)Nc1ccc(F)c(F)c1F	-17.8%	–
CC(=O)OCCC(C)C	0.964%	–
O=C(NCCc1ccc(F)cc1)c1ccc(S(=O)(=O)N2CCCCC2)cc1	1.39%	–
Cc1ccccc1Nc1nc(N)nc(COC(=O)CCC(=O)c2ccc(F)cc2)n1	-4.41%	–
COc1cccc(CC(=O)N2CCc3nc(COc4ccccc4)c4c(c3C2)CO[C@@H](C)C4)c1	3.29% [at 12.8 µM]	–
CCOC(=O)[C@]1(C(/C=C/c2ccco2)NC(=O)OC)CCCC1=O (stereo not given in full)	2.17% [at 12.8 µM]	–
FC(F)(F)c1ccccc1-c1cc(NCc2ccccc2)ncn1	-15.5%	–
COc1cccc(-c2cc(=O)c3cc(NC(=O)c4ccc(C)cc4)ccc3[nH]2)c1	3.29% [at 89.1 µM]	–
CCc1c2c(nc3ccc(O)cc13)-c1cc3c(c(=O)n1C2)COC(=O)[C@]3(O)CC	-6.54%	–
COc1ccc(CC(N)C(=O)NC2C(O)[C@H](n3cnc4c(N(C)C)ncnc43)O[C@@H]2CO)cc1 (stereo not given in full)	1.71%	–
O=C(Nc1cccc(C(=O)NC2CC2)c1)c1ccc(F)c(S(=O)(=O)N2CCOCC2)c1	-12%	–
O=C1[C@H]2[C@H]3[C@H](O)[C@H](O)C/C(=N/OCc4ccccc4)[C@H]3CC[C@@H]2C(=O)N1Cc1ccccc1	4.77% [at 12.8 µM]	–
CC(C)c1cnc(NC(=O)Cc2ccccc2)s1	21.3%	–
O=C1CC(=O)Nc2cc(S(=O)(=O)N3CCN(c4cccc(C(F)(F)F)c4)CC3)ccc2N1	–	14.1 µM (active)
CC1CCN(C(=O)COC(=O)CCC(=O)c2cccs2)CC1	inactive	–
COc1ccc(CNC(=O)COC(=O)c2c(C)nn(-c3ccccc3)c2C)cc1OC	-7.39%	–
C=CCOC(=O)C(C(C)=O)C(NC(=O)OC)c1ccccc1 (stereo not given)	-15.4% [at 12.8 µM]	–
N#Cc1cc2[nH]c(=O)c(=O)[nH]c2cc1[N+](=O)[O-]	–	22.4 µM (active)
CC1CC[C@@]23CCC4(C)[C@@]5(C)CCC6C(C)(C)C(O)CC[C@@]6(C)C5C=C[C@@]4(OC2=O)C3C1C (stereo not given in full)	17%	–
Cc1cc(C(C)(C)C)n2nc(C)c(-c3ccccc3)c2n1	-12.5%	–
COc1ccc(C2C(C#N)=C(/N=C/N3CCOCC3)OC3=C2C(=O)CC(C)(C)C3)cc1OC (stereo not given)	12.4%	–
Cc1nnc(NC(=O)c2ccc3nccnc3c2)s1	-1.49%	–
CCN(c1ccccc1)S(=O)(=O)c1cc(C(=O)NCc2ccccn2)ccc1C	-1.72%	–
CCCCCCN(C(=O)CCCCCN1C(=O)NC(c2ccc(C(F)(F)F)cc2)C(C(=O)OCc2ccccc2)=C1C)C(C(=O)NCCCC)c1ccc(OCC(=O)OC)c(C(=O)OC)c1 (stereo not given)	5.32%	–
C=CCC1CCC(=O)N2CCCC12 (stereo not given)	-6.15% [at 136 µM]	–
CCN(CC)/[N+]([O-])=N/Oc1cc(O/[N+]([O-])=N/N2CCCC2CO)c([N+](=O)[O-])cc1[N+](=O)[O-] (stereo not given)	-2.99%	–
COc1ccc(Cl)cc1NC(=O)CN(C)CC(=O)Nc1ccc2c(c1)OCO2	-0.107%	–
CC(=O)Nc1ccc(S(=O)(=O)N2CCN(S(=O)(=O)c3cccs3)CC2)cc1	-3.11%	–
